Data reported in PubChem BioAssay.
Activity calls are given as the source filed them. Unless noted, no rule for the calls is given here.

How the values were obtained:
[1] = test system: XIP peptide (Xip251-270) binding; assay: small-molecule binders of XIP peptide, primary screen, biochemical, small-molecule microarray, fluorescence 635/667 nm, 0.1 µg/mL protein (AID 1182); settings: fluorescent protein binding, 635 nm, higher = more signal, called active from +8 up or from −8 down
XIP peptide (Xip251-270) = assay: small-molecule binders of XIP peptide, primary screen, biochemical, small-molecule microarray, fluorescence 635/667 nm, 0.5 µg/mL protein (AID 1183); settings: small-molecule microarray binding, fluorescence 635 nm; higher = more signal
[2] = Plasmodium falciparum growth inhibition, primary screen, strain 3D7, DAPI fluorescence, 100 nL (AID 1184);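 also: parasites grown inside human red blood cells in medium with human serum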; settings: P. falciparum 3D7 growth, 3 d, higher = more signal
[3] = biological target: Homeobox protein Hox-A13 (Mus musculus) (UniProt Q62424); assay: inhibitors of HoxA13-DNA binding, primary screen, biochemical, fluorescence polarization, labeled oligonucleotide (AID 1185); settings: 15 min, higher = more signal, called active from +8 up or from −8 down
[4] = inhibitors of hydroxyurea-induced Chk1 phosphorylation, primary screen, imaging, HeLa, phospho-Chk1 antibody, percent positive cells (AID 1186); settings: hydroxyurea-induced phospho-Chk1 immunofluorescence imaging, higher = more signal
[5] = inhibitors of hydroxyurea-induced Chk1 phosphorylation, primary screen, imaging, HeLa, phospho-Chk1 nuclear intensity (AID 1187); settings: hydroxyurea-induced phospho-Chk1 immunofluorescence imaging, higher = more signal

Chain of Homeobox protein Hox-A13 (Mus musculus) (Q62424 whole entry, looked up): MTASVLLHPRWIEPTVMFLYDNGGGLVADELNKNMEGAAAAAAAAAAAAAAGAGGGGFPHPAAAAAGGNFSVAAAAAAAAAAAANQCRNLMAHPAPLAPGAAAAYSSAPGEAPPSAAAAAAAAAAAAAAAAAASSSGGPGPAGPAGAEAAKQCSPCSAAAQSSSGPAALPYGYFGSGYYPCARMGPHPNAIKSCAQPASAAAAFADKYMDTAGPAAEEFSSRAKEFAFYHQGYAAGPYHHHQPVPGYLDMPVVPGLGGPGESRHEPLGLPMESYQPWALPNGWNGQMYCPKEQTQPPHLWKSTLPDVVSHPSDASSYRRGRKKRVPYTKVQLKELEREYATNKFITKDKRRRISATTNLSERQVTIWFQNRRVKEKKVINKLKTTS

| SMILES | composite z-score [1] | composite z-score (XIP peptide (Xip251-270)) | z-score [2] | z-score [3] | z-score [4] | z-score [5] |
| --- | --- | --- | --- | --- | --- | --- |
| CN1C(=O)C2CC=C(C3=CCO[C@@H]3[C@H]3CCCN3S(=O)(=O)c3ccccc3[N+](=O)[O-])CC2C1=O (some centres undefined) | 0.162 (inactive) | 0.728 | 0.561 | -6.57 (inactive) | -0.0719 (inactive) | 0.234 (inactive) |
| CO[C@H]1O[C@H](CO)[C@@H](OC(=O)Nc2cccc(F)c2)[C@H](OC(=O)Nc2ccc3c(c2)OCO3)[C@@H]1OC(=O)Nc1ccc2c(c1)OCO2 | 0.968 (inactive) | 0.894 | -0.754 | -6.1 (inactive) | 0.223 (inactive) | 0.613 (inactive) |
| CCCCCCc1nc(-c2ccc(OC)nc2)c(C)c2c1[Si](C(C)C)(C(C)C)OC2 | -0.186 (inactive) | -0.7 | -2.14 | 0.384 (inactive) | -0.531 (inactive) | 0.0171 (inactive) |
| COC(=O)C(CC#Cc1ccc2c(c1)[C@]1(C(=O)N2)[C@H](C(N)=O)[C@H]2C(=O)O[C@H](c3ccccc3)[C@H](c3ccccc3)N2[C@@H]1c1ccccc1OCCO)C(=O)OC | 0.898 (inactive) | 0.817 | -2.08 | -1.12 (inactive) | -0.49 (inactive) | -0.137 (inactive) |
| COCCOC(=O)N1C(=O)[C@@]2(c3cc(C#CCNC(N)=O)ccc31)[C@H](c1ccc(O)cc1)N1[C@H](c3ccccc3)[C@H](c3ccccc3)OC(=O)[C@H]1[C@@H]2C(=O)N1CCc2cc(OC)c(OC)cc2C1 | -0.0561 (inactive) | 0.329 | -0.0011 | -1.73 (inactive) | 0.0017 (inactive) | -0.0878 (inactive) |
| CC1(C)OB(/C=C\CC(OC(=O)c2ccncc2)c2ccccc2)OC1(C)C (centres undefined) | 0.258 (inactive) | 0.478 | 0.78 | -3.16 (inactive) | 0.301 (inactive) | 0.415 (inactive) |
| [N-]=[N+]=NCc1ccccc1[C@H]1OC(c2ccc(OCCCO)cc2)=N[C@@]1(CCS(=O)(=O)c1ccccc1)C(=O)O | -0.0179 (inactive) | 0.446 | 0.0638 | -5.36 (inactive) | -0.0059 (inactive) | -0.587 (inactive) |
| C=C(COC)C(=O)CC[C@@H](OC(=O)c1ccccc1-c1ccccc1C(=O)O)c1ccccc1OCCO | 0.106 (inactive) | 0.17 | -2.51 | -5.71 (inactive) | 0.788 (inactive) | 0.888 (inactive) |
| O=C(c1ccccc1)N1Cc2ccccc2C[C@@]2(N=C(c3ccc(OCCCO)cc3)O[C@H]2c2ccccc2)C1=O | 0.742 (inactive) | 0.814 | -1.92 | -2.43 (inactive) | -0.0769 (inactive) | 0.098 (inactive) |
| COC(=O)c1ccc(OC)c(/C=C\CC(OC(=O)c2ccncc2)c2ccccc2)c1 (centres undefined) | 0.601 (inactive) | 0.146 | -1.33 | -5.02 (inactive) | -0.843 (inactive) | -0.432 (inactive) |
| C=CCNC(=O)[C@@H]1[C@H]2C(=O)O[C@H](c3ccccc3)[C@H](c3ccccc3)N2[C@H](c2ccc(OCCO)cc2)[C@@]12C(=O)N(C(=O)OCCOC)c1ccccc12 | 1.44 (inactive) | 0.718 | -0.643 | -3.58 (inactive) | -0.0546 (inactive) | 0.0358 (inactive) |
| COc1ccc(-c2cc3c(c(CCc4ccccc4)n2)[Si](C(C)C)(C(C)C)O[C@H]3c2ccccc2)cn1 | -0.269 (inactive) | -0.179 | -1.41 | -1.35 (inactive) | -0.0745 (inactive) | -0.194 (inactive) |
| C=C[C@@H](CO)NS(=O)(=O)c1ccc(Br)cc1 | -0.987 (inactive) | -1.58 | -0.345 | 0.553 (inactive) | -0.734 (inactive) | -0.695 (inactive) |
| COCCOC(=O)N1C(=O)[C@@]2(c3cc(C#CCCO)ccc31)[C@H](c1ccc(O)cc1)N1[C@H](c3ccccc3)[C@H](c3ccccc3)OC(=O)[C@H]1[C@@H]2C(=O)NC[C@H](O)c1ccccc1 | 0.395 (inactive) | 0.859 | 0.0019 | -2.51 (inactive) | 0.0615 (inactive) | 0.345 (inactive) |
| CN1C(=O)C2C=CC(C(O)c3cccs3)N(N(c3ccccc3)c3ccccc3)C2C1=O (centres undefined) | 0.564 (inactive) | 0.482 | -0.0266 | -4.42 (inactive) | 0.557 (inactive) | -0.499 (inactive) |
| C[C@]1(C(=O)O)c2ccccc2C(=O)N(Cc2cc(C(F)(F)F)cc(C(F)(F)F)c2)[C@H]1c1ccc(CO)cc1 | 0.17 (inactive) | 0.816 | 1.06 | -2.61 (inactive) | 0.19 (inactive) | 0.362 (inactive) |
| C=C1C(=O)C=C2CN(C(=O)c3ccccc3)[C@@](Cc3ccc(F)cc3)(C(=O)OC)[C@@H]12 | 0.741 (inactive) | 0.459 | -1.59 | -4.76 (inactive) | -2.23 (inactive) | -3.76 (inactive) |

| SMILES | composite z-score [1] | composite z-score (XIP peptide (Xip251-270)) | z-score [2] | z-score [3] | z-score [4] | z-score [5] |
| --- | --- | --- | --- | --- | --- | --- |
| COC(=O)[C@@]1(Cc2ccc(OC)cc2)[C@H]2c3cc(C(=O)N(C)C)n(Cc4c(CO)[nH]cc(C)c4=O)c3C[C@H]2CN1C(=O)c1ccccc1 | -0.582 (inactive) | 0.349 | -0.116 | -3.64 (inactive) | 0.54 (inactive) | 0.376 (inactive) |
| O=C1c2ccccc2[C@](Cc2ccccc2I)(C(=O)NCCN2CCOCC2)[C@H](c2ccc(CO)cc2)N1Cc1ccccc1C(F)(F)F | 0.0302 (inactive) | 0.627 | -1.29 | -4.81 (inactive) | -0.0107 (inactive) | -0.105 (inactive) |
| CCCCCCCCCCC(O)C1C=CC2C(=O)N(C)C(=O)C2N1Nc1ccccc1 (centres undefined) | 1.04 (inactive) | -1.39 | -0.0339 | -2.87 (inactive) | 0.999 (inactive) | 0.135 (inactive) |
| CCOC(=O)C[C@H]1[C@H](OC(=O)c2ccc(-c3ccccc3)cc2)[C@@H](NC(=O)c2ccc(-c3ccccc3)cc2)c2cc(OCCCO)ccc2N1C(=O)c1ccccc1 | 1.11 (inactive) | 0.426 | -0.482 | -1.22 (inactive) | -0.166 (inactive) | 0.205 (inactive) |
| COc1ccc([Si](C)(C)[C@H]2[C@H](CC(=O)N3CCC[C@H]3CO)O[C@@]3(C(=O)N(Cc4cccc(N5CCCCC5=O)c4)c4ccccc43)[C@@H]2C)cc1 | 2.57 (inactive) | 0.714 | -1.33 | -3.23 (inactive) | -0.319 (inactive) | 0.519 (inactive) |
| COCCOC(=O)N1C(=O)[C@@]2(c3cc(C#CCNC(N)=O)ccc31)[C@H](C(N)=O)[C@H]1C(=O)O[C@H](c3ccccc3)[C@H](c3ccccc3)N1[C@@H]2c1ccc(O)cc1 | 0.201 (inactive) | -0.532 | 1.75 | -3.48 (inactive) | 0.319 (inactive) | 0.888 (inactive) |
| CCCC=C(CCC)[C@@H](NC(=O)c1ccc(C(=O)OC)cc1)c1ccc(C(=O)OC)cc1 | -0.0958 (inactive) | -0.345 | -0.685 | -2.06 (inactive) | 0.151 (inactive) | -0.745 (inactive) |
| C=CCNC(=O)[C@H]1[C@@H]2C(=O)O[C@@H](c3ccccc3)[C@@H](c3ccccc3)N2[C@@H](c2ccc(OCCO)cc2)[C@]12C(=O)Nc1ccc(C#Cc3ccc(OC)cc3)cc12 | 0.43 (inactive) | 0.773 | -2.39 | -0.279 (inactive) | 0.165 (inactive) | 0.202 (inactive) |
| CC(C)(C)OC(=O)CC[C@@]1(C(N)=O)N=C(c2ccc(OCCCO)cc2)O[C@@H]1c1ccccc1CN=[N+]=[N-] | -0.015 (inactive) | 0.297 | 1.1 | -4.71 (inactive) | 0.3 (inactive) | 0.317 (inactive) |
| CCOC(=O)C[C@H]1[C@H](OC(=O)c2ccccc2-c2ccccc2)[C@@H](NC(=O)CC(C)C)c2cc(OCCCO)ccc2N1C(=O)c1ccccc1 | 0.539 (inactive) | 0.649 | -0.966 | -4.48 (inactive) | -0.439 (inactive) | -0.151 (inactive) |
| Cc1ccc(S(=O)(=O)N2[C@@H](c3ccccc3)C(C(=O)O)=C[C@H]2C(C)(C)C)cc1 | 1.11 (inactive) | 0.792 | -1.04 | -5.12 (inactive) | 0.694 (inactive) | 0.0696 (inactive) |
| C=C(CCCC)/C(=C/C[C@@H](OC(C)=O)c1cccc(OCCO)c1)c1cc(C(=O)OC)ccc1OC | -0.234 (inactive) | 0.826 | -3.06 | -5.01 (inactive) | 0.496 (inactive) | 0.331 (inactive) |
| CCCC1(C(=O)OC)C=C2C(=C(C(C)C)C(=O)C2C)CN1 (centres undefined) | -0.275 (inactive) | -0.619 | 0.77 | -6.18 (inactive) | 0.493 (inactive) | 0.473 (inactive) |
| CN1C(=O)C2C=CC(C(O)c3ccc([N+](=O)[O-])cc3)N(Nc3ccccc3)C2C1=O (centres undefined) | 0.924 (inactive) | 0.818 | -0.219 | -4.24 (inactive) | 0.533 (inactive) | 0.397 (inactive) |
| CO[C@H]1O[C@H](CO)[C@@H](OC(=O)Nc2cccc(F)c2)[C@H](OC(=O)c2cc3ccccc3[nH]2)[C@H]1OC(=O)c1cc2ccccc2[nH]1 | -0.194 (inactive) | -0.141 | -0.194 | -0.266 (inactive) | -0.313 (inactive) | -0.455 (inactive) |
| CC(=O)NCCCC[C@@H]1NC(=O)[C@H]2C[C@@H](C(=O)O)[C@@H](c3cccc(OCCO)c3)N2C1=O | 1.31 (inactive) | 0.806 | -0.48 | -2.31 (inactive) | 0.165 (inactive) | -0.347 (inactive) |
| CCCCC=C[C@@H](NC(=O)C(C)(C)C)c1ccccc1 | 1.38 (inactive) | 0.324 | -0.501 | -0.258 (inactive) | 0.579 (inactive) | -0.124 (inactive) |
